Values joined by “and” are separate entries in the source; they are usually repeats but may differ in a detail not shown here. Identical values can stand only once. Results filed as inconclusive are left out. Active and inactive are the calls of the source. Rule for the calls, unless noted: active = hit-call score of the fitted dose curve at least 0.9, where 1 is the maximum; inconclusive = response in the unintended direction; inactive = score below 0.9.

Chain of rat CYP2A1, Cyp2a1 (gene 24894) (P11711 whole entry, looked up): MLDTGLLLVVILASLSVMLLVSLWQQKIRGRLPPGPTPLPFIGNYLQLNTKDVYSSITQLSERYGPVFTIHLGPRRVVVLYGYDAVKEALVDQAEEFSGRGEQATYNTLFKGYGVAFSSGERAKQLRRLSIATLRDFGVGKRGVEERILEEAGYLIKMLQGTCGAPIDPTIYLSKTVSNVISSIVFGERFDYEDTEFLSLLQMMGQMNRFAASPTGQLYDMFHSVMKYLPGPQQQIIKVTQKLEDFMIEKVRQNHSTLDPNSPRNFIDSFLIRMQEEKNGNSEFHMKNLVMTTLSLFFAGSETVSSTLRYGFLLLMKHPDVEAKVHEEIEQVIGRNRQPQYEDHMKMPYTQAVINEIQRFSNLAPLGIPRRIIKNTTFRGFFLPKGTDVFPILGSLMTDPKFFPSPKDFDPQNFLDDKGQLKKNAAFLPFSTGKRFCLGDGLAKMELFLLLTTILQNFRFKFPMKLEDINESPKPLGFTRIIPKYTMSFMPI

The target of the first assay is Cytochrome P450 3A4 (Homo sapiens) (UniProt P08684). Briefly: NVS_ADME_hCYP3A4: NovaScreen (NVS) CYP450-related Enzyme Activity (ADME) Assay for human CYP3A4 (AID 2283110). A digest of the protocol: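 Activity is derived from decreased fluorescence intensity relative to acetonitrile, measured 0.33 hour after dosing insect-cell-expressed CYP3A4 in a cell-free format. Screening used 10 uM in duplicate before concentration-response follow-up.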
Chain of Cytochrome P450 3A4 (Homo sapiens) (P08684 whole entry, looked up): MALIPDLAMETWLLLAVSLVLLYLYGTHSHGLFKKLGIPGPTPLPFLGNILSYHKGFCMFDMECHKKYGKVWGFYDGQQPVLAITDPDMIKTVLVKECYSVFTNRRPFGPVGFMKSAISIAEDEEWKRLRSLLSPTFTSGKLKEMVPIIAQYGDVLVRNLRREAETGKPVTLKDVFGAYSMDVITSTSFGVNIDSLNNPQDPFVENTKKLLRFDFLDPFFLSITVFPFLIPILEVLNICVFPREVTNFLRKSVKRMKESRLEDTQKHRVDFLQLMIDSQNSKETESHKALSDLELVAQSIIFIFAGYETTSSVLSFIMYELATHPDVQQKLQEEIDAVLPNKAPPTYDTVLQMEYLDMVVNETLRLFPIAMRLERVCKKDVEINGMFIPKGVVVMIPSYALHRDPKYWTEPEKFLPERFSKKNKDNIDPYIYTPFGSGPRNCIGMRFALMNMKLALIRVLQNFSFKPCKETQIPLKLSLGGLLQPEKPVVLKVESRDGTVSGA
Broadly, the AC50 is the concentration giving half of the maximal activity seen. As for `[2H]C1([2H])[n+]2ccccc2-c2cccc[n+]2C1([2H])[2H]`, the AC50 is 2.25 µM (active).
On to `N#Cc1c(Cl)c(Cl)c(Cl)c(C#N)c1Cl`, for which the AC50 was 0.302 µM (active).
For the compound `Oc1ccc(Cl)cc1Cc1ccccc1`, the call was inactive.
`CC(C)(C)C(O)/C(=C\c1ccc(Cl)cc1Cl)n1cncn1` (stereo not drawn): the AC50 is 1.2 µM (active).
Consider `O=S(=O)(O)C(F)(F)C(F)(F)C(F)(F)C(F)(F)C(F)(F)C(F)(F)C(F)(F)C(F)(F)F`, for which the call was inactive.
On the same count and under the same terms, the result for `CC(C)(C)C(O)C(Oc1ccc(Cl)cc1)n1cncn1` (stereo not drawn) reads “inactive”.

The next assay deals with Cytochrome P450 2C19 (Homo sapiens) (UniProt P33261). Briefly: NVS_ADME_hCYP2C19: NovaScreen (NVS) CYP450-related Enzyme Activity (ADME) Assay for human CYP2C19 (AID 2283113).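 For AC50: potency for inhibition seen as loss of fluorescent signal.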 Put shortly:
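Fluorescence intensity was measured 1 hour after chemicals were added to insect-cell-derived recombinant CYP2C19 with fluorogenic substrate. Decreased signal versus acetonitrile control was taken as reduced enzyme activity; initial testing used 10 uM in duplicate.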
As for `COc1nn(CSP(=S)(OC)OC)c(=O)s1`, the concentration at half-maximal activity (AC50) was 0.124 µM (active).
On the same count and under the same terms, the result for `O=S1OCC2C(CO1)C1(Cl)C(Cl)=C(Cl)C2(Cl)C1(Cl)Cl` (stereo not drawn) reads 1.64 µM (active); that for `COC(=O)c1ccccc1S(=O)(=O)NC(=O)Nc1nc(C)nc(OC)n1`, 5 µM (active).
The same measure, in the same setting: next, `CC1(C)C(C=C(Cl)Cl)C1C(=O)OC(C#N)c1ccc(F)c(Oc2ccccc2)c1` (stereo not drawn): 13.5 µM (active); `CNC(=O)CSP(=S)(OC)OC`: 2.73 µM (active).
On the same count and under the same terms, next, `CCOC1Oc2ccc(OS(C)(=O)=O)cc2C1(C)C` (stereo not drawn): 3.56 µM (active); `C[C@H]1[C@H](c2ccc(Cl)cc2)SC(=O)N1C(=O)NC1CCCCC1`: 7.38 µM (active).
Consider `N#Cc1c(Cl)c(Cl)c(Cl)c(C#N)c1Cl`, for which the result was inactive.
On to `CC[C@H](C)[C@H]1O[C@]2(C=C[C@@H]1C)C[C@@H]1C[C@@H](C/C=C(\C)[C@@H](O[C@H]3C[C@H](OC)[C@@H](O[C@H]4C[C@H](OC)[C@@H](O)[C@H](C)O4)[C@H](C)O3)[C@@H](C)/C=C/C=C3\CO[C@@H]4[C@H](O)C(C)=C[C@@H](C(=O)O1)[C@]34O)O2` (tested in a mixture with another compound), for which the AC50 is 6.36 µM (active).
On to `Oc1ccc(Cl)cc1Cc1ccccc1`, for which the half-maximal activity concentration (AC50) is 3.27 µM (active) [middle of 7 runs].
`O=C1c2ccccc2C(=O)N1SC(Cl)(Cl)Cl`: the result was inactive.
Consider `CC(C)(C)C(O)/C(=C\c1ccc(Cl)cc1Cl)n1cncn1` (stereo not drawn), for which the AC50 is 0.00727 µM (active).
Still for that read-out and setting: the result for `O=S(=O)(O)C(F)(F)C(F)(F)C(F)(F)C(F)(F)C(F)(F)C(F)(F)C(F)(F)C(F)(F)F` reads 5.18 µM (active) [middle of 5 runs].
For `CC(C)N(C(=O)COc1nnc(C(F)(F)F)s1)c1ccc(F)cc1`, the AC50 was 1.05 µM (active).
Still for that read-out and setting: next, `CCOCN(C(=O)CCl)c1c(C)cccc1CC`: 5.09 µM (active); `O=C(O)COc1ccc(Cl)cc1Cl`: 10 µM (active); `CN1CSC(=S)N(C)C1`: 10 µM (active).
The same measure, in the same setting: next, `CC(C)(C)C(O)C(Oc1ccc(Cl)cc1)n1cncn1` (stereo not drawn): 1.29 µM (active) and 1.71 µM (active) and 1.18 µM (active).
Same read-out and setting: the result for `COP(=S)(OC)Oc1ccc(SC)c(C)c1` reads 2.45 µM (active); that for `COP(=S)(OC)Oc1ccc([N+](=O)[O-])cc1`, 0.25 µM (active).
Consider `CCC(C)(NC(=O)c1cc(Cl)c(C)c(Cl)c1)C(=O)CCl` (stereo not drawn), for which the compound was called inactive.
Consider `CCCN(CCOc1c(Cl)cc(Cl)cc1Cl)C(=O)n1ccnc1`, for which the AC50 was 0.0245 µM (active).
Still for that read-out and setting: next, `O=C(O)CCCOc1ccc(Cl)cc1Cl`: 12.1 µM (active); `CCN(CC)C(=O)SCc1ccc(Cl)cc1`: 10 µM (active); `Cc1[nH]c(=O)n(C(C)(C)C)c(=O)c1Cl`: 6.8 µM (active).

The next assay has as its target rat CYP2A1, Cyp2a1 (gene 24894) (UniProt P11711). Briefly: NVS_ADME_rCYP2A1: NovaScreen (NVS) CYP450-related Enzyme Activity (ADME) Assay for rat CYP2A1 (AID 2283114; active = hit-call score of the fitted dose curve at least 0.9, where 1 is the maximum; inactive = score below 0.9). Put shortly:
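Cell-free fluorescence enzyme-activity read on recombinant rat CYP2A1, taken 0.75 h post-dosing. Compounds were screened in duplicate at 10 uM, then hits tested in concentration series (max 20 uM); inhibition scored relative to acetonitrile baseline.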
As for `O=C(Nc1ccccc1)Nc1cnns1`, the concentration at half-maximal activity (AC50) was 6.13 µM (active).
`CC[C@H](C)[C@H]1O[C@]2(C=C[C@@H]1C)C[C@@H]1C[C@@H](C/C=C(\C)[C@@H](O[C@H]3C[C@H](OC)[C@@H](O[C@H]4C[C@H](OC)[C@@H](O)[C@H](C)O4)[C@H](C)O3)[C@@H](C)/C=C/C=C3\CO[C@@H]4[C@H](O)C(C)=C[C@@H](C(=O)O1)[C@]34O)O2` (tested in a mixture with another compound): the concentration at half-maximal activity (AC50) is 12.7 µM (active).
`Oc1ccc(Cl)cc1Cc1ccccc1`: the half-maximal activity concentration (AC50) was 5.61 µM (active).
For `CC(C)(C)C(O)/C(=C\c1ccc(Cl)cc1Cl)n1cncn1` (stereo not drawn), the half-maximal activity concentration (AC50) is 0.477 µM (active).
As for `CC(C)N(C(=O)COc1nnc(C(F)(F)F)s1)c1ccc(F)cc1`, the half-maximal activity concentration (AC50) was 10 µM (active).
Same read-out and setting: next, `CC(C)(C)C(O)C(Oc1ccc(Cl)cc1)n1cncn1` (stereo not drawn): 3.66 µM (active).
Still for that read-out and setting: the result for `COP(=S)(OC)Oc1ccc(SC)c(C)c1` reads 5.64 µM (active); that for `COP(=S)(OC)Oc1ccc([N+](=O)[O-])cc1`, 7.12 µM (active); that for `CCCN(CCOc1c(Cl)cc(Cl)cc1Cl)C(=O)n1ccnc1`, 0.512 µM (active).

The target of the next assay is rat CYP1A2, Cyp1a2 (gene 24297) (UniProt P04799). Briefly: NVS_ADME_rCYP1A2: NovaScreen (NVS) CYP450-related Enzyme Activity (ADME) Assay for rat CYP1A2 (AID 2283115). Put shortly: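 Primary testing ran in duplicate at 10 uM, with actives re-tested across concentration series. Fluorescence intensity from substrate turnover by recombinant protein, measured 1 hour post-dosing, with signal loss scored against acetonitrile vehicle.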
Chain of rat CYP1A2, Cyp1a2 (gene 24297) (P04799 whole entry, looked up): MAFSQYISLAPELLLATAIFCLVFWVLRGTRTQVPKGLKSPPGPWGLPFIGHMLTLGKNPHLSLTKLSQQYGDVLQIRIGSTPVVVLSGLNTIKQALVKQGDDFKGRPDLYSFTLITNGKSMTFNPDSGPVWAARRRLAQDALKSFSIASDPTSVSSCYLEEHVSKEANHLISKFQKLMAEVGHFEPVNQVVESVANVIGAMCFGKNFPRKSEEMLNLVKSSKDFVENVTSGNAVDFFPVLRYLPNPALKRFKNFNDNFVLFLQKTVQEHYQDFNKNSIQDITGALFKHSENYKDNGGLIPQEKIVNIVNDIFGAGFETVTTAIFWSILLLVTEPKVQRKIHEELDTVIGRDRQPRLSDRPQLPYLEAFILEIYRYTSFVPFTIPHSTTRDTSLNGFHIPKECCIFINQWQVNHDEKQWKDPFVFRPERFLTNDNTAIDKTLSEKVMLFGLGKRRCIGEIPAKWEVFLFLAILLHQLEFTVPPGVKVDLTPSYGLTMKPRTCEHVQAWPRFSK
For `O=C(Nc1ccccc1)Nc1cnns1`, the result was inactive.
Still for that read-out and setting: the result for `N#Cc1c(Cl)c(Cl)c(Cl)c(C#N)c1Cl` reads “inactive”; that for `COP(=S)(OC)Oc1ccc([N+](=O)[O-])cc1`, “inactive”; that for `CCCN(CCOc1c(Cl)cc(Cl)cc1Cl)C(=O)n1ccnc1`, “inactive”.

For a further assay, the target named is rat CYP2A2, Cyp2a2 (gene 24895) (UniProt P15149). Briefly: NVS_ADME_rCYP2A2: NovaScreen (NVS) CYP450-related Enzyme Activity (ADME) Assay for rat CYP2A2 (AID 2283116). How it is done: NVS_ADME_rCYP2A2 is a biochemical, single-readout assay that uses extracted gene-proteins in a cell-free assay. Measurements were taken 0.2 hour after chemical dosing in a 96-well plate.NVS_ADME_rCYP2A2 is one of one assay component(s) measured or calculated from the NVS_ADME_rCYP2A2 assay. It is designed to make measurements of enzyme activity, a form of enzyme reporter, as detected with fluorescence intensity signals by Fluorescence technology.Data from the assay component NVS_ADME_rCYP2A2 was analyzed into 1 assay endpoint. This assay endpoint, NVS_ADME_rCYP2A2, was analyzed in the positive analysis fitting direction relative to Acetonitrile as the negative control and baseline of activity. Using a type of enzyme reporter, loss-of-signal activity can be used to understand changes in the enzymatic activity as they relate to the gene Cyp2a2. Furthermore, this assay endpoint can be referred to as a primary readout, because this assay has produced multiple assay endpoints where this one serves a enzymatic activity function. To generalize the intended target to other relatable targets, this assay endpoint is annotated to the cyp intended target family, where the subfamily is xenobiotic metabolism.
Chain of rat CYP2A2, Cyp2a2 (gene 24895) (P15149 whole entry, looked up): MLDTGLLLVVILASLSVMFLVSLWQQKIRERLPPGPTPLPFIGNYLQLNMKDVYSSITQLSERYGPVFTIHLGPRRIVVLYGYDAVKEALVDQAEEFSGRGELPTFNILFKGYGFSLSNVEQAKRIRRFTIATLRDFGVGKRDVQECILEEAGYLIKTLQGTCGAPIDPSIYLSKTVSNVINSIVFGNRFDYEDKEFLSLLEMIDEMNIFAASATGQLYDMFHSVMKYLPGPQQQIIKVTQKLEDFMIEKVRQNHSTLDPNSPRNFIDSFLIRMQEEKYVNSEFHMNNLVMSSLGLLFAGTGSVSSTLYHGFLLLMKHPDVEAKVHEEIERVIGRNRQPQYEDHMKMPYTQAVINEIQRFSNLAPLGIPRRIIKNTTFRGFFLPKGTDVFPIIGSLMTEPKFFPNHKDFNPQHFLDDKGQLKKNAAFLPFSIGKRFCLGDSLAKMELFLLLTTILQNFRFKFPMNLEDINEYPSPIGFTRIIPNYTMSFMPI
Binding assays used specific radioligands (tritiated, iodinated) with non-radioactive competitive displacement ligands in agonist or antagonist protocols (as indicated) and various reference compounds and inhibitors to titrate specific binding to receptors and transporters. Most enzyme assays (CYPs, kinases, phosphatases, proteases, HDACs) used recombinant protein and specific substrates (fluorescence mostly, some colorimetric and radioactive) and inhibitors, followed by a biochemical separation of substrate and product. All assays for the biochemical HTS were initially run in duplicate at a single concentration (10 uM for CYP450 assays and 25 uM for all others). Assay-chemical combinations meeting a pre-defined threshold (e.g., 30% inhibition and other criteria defined below) were then run in singleton concentration-response format with maximum concentration of 20 uM for CYPs and 50 uM for all others. Each assay was run with positive and negative controls, and concurrent controls on every plate. The follow-up (secondary) screen tested active chemical-pairs in concentration series, as well as a few additional assays not tested in the primary screen, some selected negative inactives, and several cases re-run in the concentration series for confirmatory purposes.
On to `COc1nn(CSP(=S)(OC)OC)c(=O)s1`, for which the concentration at half-maximal activity (AC50) is 4.97 µM (active).
On the same count and under the same terms, next, `CCOC1Oc2ccc(OS(C)(=O)=O)cc2C1(C)C` (stereo not drawn): 6.21 µM (active).
Take `CC[C@H](C)[C@H]1O[C@]2(C=C[C@@H]1C)C[C@@H]1C[C@@H](C/C=C(\C)[C@@H](O[C@H]3C[C@H](OC)[C@@H](O[C@H]4C[C@H](OC)[C@@H](O)[C@H](C)O4)[C@H](C)O3)[C@@H](C)/C=C/C=C3\CO[C@@H]4[C@H](O)C(C)=C[C@@H](C(=O)O1)[C@]34O)O2` (tested in a mixture with another compound): the result was inactive.
Take `CC(C)(C)C(O)/C(=C\c1ccc(Cl)cc1Cl)n1cncn1` (stereo not drawn): the concentration at half-maximal activity (AC50) is 0.0195 µM (active).
With `O=S(=O)(O)C(F)(F)C(F)(F)C(F)(F)C(F)(F)C(F)(F)C(F)(F)C(F)(F)C(F)(F)F`, the compound was called inactive.
`O=C(O)C(F)(F)C(F)(F)C(F)(F)C(F)(F)C(F)(F)C(F)(F)C(F)(F)F`: the AC50 is 2.68 µM (active).
Still for that read-out and setting: next, `CC(C)(C)C(O)C(Oc1ccc(Cl)cc1)n1cncn1` (stereo not drawn): 0.32 µM (active); `COP(=S)(OC)Oc1ccc([N+](=O)[O-])cc1`: 5.69 µM (active); `CCCN(CCOc1c(Cl)cc(Cl)cc1Cl)C(=O)n1ccnc1`: 0.00934 µM (active).

The values are drawn from PubChem BioAssay (EPA / NIEHS).
